Screening data (PubChem)
An excerpt weighted towards active compounds, which were near 2.2% of everything screened.
TGFb SMAD3 inh = qHTS for Inhibitors of TGF-b; 410,000 compounds, 1.2% hits; Potency, µM (top dose mostly 46.1 µM), most hits filed as inhibitors; HepG2 CAGA-GFP TGF-b/SMAD3 reporter, GFP fluorescence, 18 h; TGF-beta stimulated, 500 pg/mL final; AID 588855, 2011; further: nearly all actives have a fitted effect of over 65% in size
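HEPG2 CAGA-GFP cells (1000/well, DMEM with 1% FBS) were pre-incubated 2 h at 37 degrees C, given compound by pin tool, then stimulated with TGF-beta at 500 pg/mL final for 18 h before per-cell GFP fluorescence imaging.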
IDH1 R132H inh = qHTS for Inhibitors of mutant isocitrate dehydrogenase 1 (IDH1): qHTS; 390,000 compounds, 0.093% hits; IDH1-R132H enzyme, NADPH consumption, diaphorase/resazurin fluorescence; Potency, µM (highest dose often 76.6 µM), actives largely listed as inhibitors; further: nearly all actives have a fitted effect of over 65% in size
Target sequence (O75874 whole entry R132H, stated change not applied): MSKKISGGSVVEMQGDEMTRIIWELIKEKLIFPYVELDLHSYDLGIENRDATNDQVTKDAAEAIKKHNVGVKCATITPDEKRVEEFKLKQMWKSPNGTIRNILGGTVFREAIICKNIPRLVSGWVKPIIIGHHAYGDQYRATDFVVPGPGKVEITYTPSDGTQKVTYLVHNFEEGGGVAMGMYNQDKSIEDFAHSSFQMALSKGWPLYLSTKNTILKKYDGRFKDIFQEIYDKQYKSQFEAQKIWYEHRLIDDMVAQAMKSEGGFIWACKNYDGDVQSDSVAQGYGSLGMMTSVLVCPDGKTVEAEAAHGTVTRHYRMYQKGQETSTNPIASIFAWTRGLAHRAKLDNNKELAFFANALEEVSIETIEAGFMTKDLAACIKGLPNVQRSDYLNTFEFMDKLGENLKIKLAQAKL
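IDH1-R132H (0.5 ug/mL dispensed) in pH 7.5 Tris buffer was preincubated 30 min with compound, then given a substrate mix of 0.016 mM NADPH and 2 mM alpha-KG for 80 min at room temperature; remaining NADPH was read by diaphorase/resazurin fluorescence.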
ATXN2 expr inh = Primary qHTS for Inhibitors of ATXN expression; HEK-293 ATXN2-luciferase reporter, luminescence, 24 h; Potency, µM (doses to about 57 µM), most hits filed as inhibitors; 360,000 compounds, 0.72% hits; further: nearly all actives have a fitted effect of over 55% in size
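qHTS (up to 57 uM final) was run with 24 h compound exposure of reporter cells at 37 °C. Each well was multiplexed: SteadyGlo luminescence measured ATXN2-luciferase expression after a fluorogenic Gly-Phe-AFC viability readout (25 uM final).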
ATXN viability = Viability Counterscreen for Primary qHTS for Inhibitors of ATXN expression; S2 cells (HEK-293 line with an ATXN2-luciferase reporter) viability, CellTiter-Fluor protease fluorescence, 24 h; Potency, µM (doses to about 56.7 µM), hits mostly cytotoxic; 400,000 compounds, 0.49% hits; further: nearly all actives have a fitted effect of over 40% in size
HepG2 viability = qHTS for Inhibitors of TGF-b: Cytotox Counterscreen; 410,000 compounds, 0.76% hits; HepG2 CAGA-GFP viability, ATP luminescence, 18 h; Potency, µM (titrated, usually from 46.1 µM), most hits filed as cytotoxic; AID 588856, 2011
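CellTiter-Glo luminescence gave cytotoxicity after 18 hours at 37 degrees C. The cells were HepG2 CAGA-GFP in 1% FBS DMEM, stimulated with 500 pg/mL TGF-beta after compound addition. %Activity was normalised to no-cell wells (complete cell-killing) and DMSO (no toxicity), and curves were fitted and classified.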
LDHA block = qHTS assay for inhibitors of human lactate dehydrogenase. L-lactate dehydrogenase A chain (Homo sapiens), P00338. purified LDHA, NADH/diaphorase-resazurin fluorescence; active compounds read low. activity change, % (values are at about 110 or 230 µM). 480,000 compounds, 0.15% hits. AID 1347041, 2019; in the data active means activity change below about -30%; inconclusive means mostly about -25% to -30%
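Human LDH5 (2 nM) was incubated with 0.06 mM NADH and 0.2 mM pyruvate for 5 min at room temperature in Tris pH 7.4. Remaining NADH was coupled through diaphorase/resazurin, and resorufin fluorescence was read at 0 and 20 min.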
Hits are given with their value; - = inactive; ? = inconclusive; . = no result shown; [ ] = another dose, or the depositor's remark. Unless noted, the call rests on the fitted dose curve; in most records, active means well fitted curve in the direction sought with a large enough effect; inconclusive means small, poorly fitted or top-dose-only effect, or another doubt; inactive means no such curve, though single readings can be large; an effect the other way counts as inactive or inconclusive.

SMILES	TGFb SMAD3 inh	IDH1 R132H inh	ATXN2 expr inh	ATXN viability	HepG2 viability	LDHA block
CCOC(=O)C1=C(COC(=O)c2ccc([N+](=O)[O-])s2)NC(=O)NC1C (centres undefined)	11µM	-	.	?	-	-
COCCNc1nc(NCCOc2ccccc2Cl)c2sc(-c3ccccc3)cc2n1	?	.	-	?	14µM	-
CC(C)(C)OC(=O)N[C@@H](Cc1ccccc1)c1nnc(S(=O)(=O)Cc2cccc(F)c2)o1	11µM	-	?	.	-	-
C=CCC[C@@H](Cc1ccc(F)cc1)C(=O)OC[C@H](Cc1c[nH]c2ccccc12)NC(=O)[C@@H](CC=C)CC(=O)N[C@H](CO)Cc1ccccc1	?	-	-	?	13µM	-
CCOc1ccccc1C(=O)NCc1nc2cccnc2n1Cc1ccc(C)cc1	-	-	.	.	-	-
COc1ccc(-n2cc(C(=O)Nc3cc([N+](=O)[O-])ccc3OC)c3ccccc3c2=O)cc1	-	-	-	-	-	-
CCOc1ccccc1N1CC(c2nc3ccccc3n2CCCCOc2cc(C)ccc2C)CC1=O (centres undefined)	-	-	-	-	-	-
Cc1ccc(CNC(=O)c2c[nH]n3c(=O)c(Cc4ccc(Cl)cc4)c(C)nc23)cc1	?	-	-	-	13µM	-
COc1ccccc1N1CCN(C(=O)NCc2ccc(Cl)cc2)CC1	-	-	-	-	-	-
CCCc1cc(NCc2ccccn2)n2nc(C)c(-c3ccccc3)c2n1	?	-	10µM	?	-	-
COCCCNC(=O)C1CCCN(S(C)(=O)=O)C1 (centres undefined)	-	-	-	-	3.55µM	-
O=C(NCCN1CCCC1)c1ccccc1Cl	-	-	-	-	-	-
CCOC(=O)c1ccc(N2C(=O)c3n[nH]c(C)c3C2c2ccccc2)cc1 (centres undefined)	-	-	-	-	-	-
CN1CCN(Cc2c(O)ccc3cc(-c4ccccn4)c(=O)oc23)CC1	-	-	-[11.3 µM]	.	-	-
S=C1NC[C@H](c2ccccc2)N1CCCCC1CCCCC1	18µM	-	?	?	11µM	-
O=S(=O)(c1ccc(-c2csc(=Nc3ccc(OC(F)(F)Cl)cc3)n2CCCO)cc1)N1CCCC1	3.55µM	-	.	.	-	-
O=C(CCc1nnc(CCCCc2ccccc2)o1)N1CCCCC1CCO (centres undefined)	-	-	-	-	-	-
Cc1nnc2c3cnn(-c4ccccc4)c3ncn12	.	.	.	.	.	-
O=[N+]([O-])c1ccc(N2CCN(Cc3ccccc3)CC2)s1	-	-	-	-	-	-
O=C(N=C(c1ccccc1)c1ccccc1)c1ccco1	.	.	.	.	.	-
O=C1C(=O)c2c(C(=O)c3ccccc3)coc2-c2ccccc21	8.9µM	-	?	.	13µM	-
COc1ccc(Cl)cc1C(=O)NCCN(C)C	-	-	-	-	-	-
NNC(=O)c1nc(-c2ccccc2)cc(-c2ccccc2)n1	-	-	?	-	-	-
Cc1ccc(S(=O)(=O)CC(CN2CCCCC2)N2CCCCC2)cc1 (centres undefined)	16µM	-	?	-	-	-
COc1ccc(-c2ccc3[nH]c4c(c3c2)CCN2C(=O)[C@@H]([C@H](C)O)[C@@H](N(C)C(=O)Nc3ccc(F)cc3)C[C@@H]42)cc1	?	-	?	?	-	-31
SMILES	TGFb SMAD3 inh	IDH1 R132H inh	ATXN2 expr inh	ATXN viability	HepG2 viability	LDHA block
O=[N+]([O-])c1ccc(S(=O)(=O)N2CCN(C3CCN(Cc4ccccc4)CC3)CC2)cc1	-	-	-	-	-	-
Cc1ccc(/C=C2\SC(=S)N(CCC(=O)N3CCOCC3)C2=O)cc1	-	-	-	-	-	-
Cc1ccc(CN=Cc2[nH]c3ccc(Br)c(Cl)c3c2O)cc1	-	-	-	-	17.8µM	-
Oc1ccccc1-c1cc(C(F)(F)C(F)F)[nH]n1	11µM	-	-	-	-	-
CCNc1nc2c(c(=O)n(C)c(=O)n2C)n1CC(O)COc1ccccc1 (centres undefined)	-	-	-	-	-	-
COc1ccc(-c2nnc(NC(=O)c3ccc(F)cc3)o2)cc1	?	-	-	20µM	-	-
Cc1cc(C)c(NC(=O)Nc2ccccc2C)c(Cl)c1	-	-	.	-	1.3µM	-
CC(=O)Nc1ccc(NC(=O)c2nc(S(=O)(=O)Cc3ccc(F)cc3)ncc2Cl)cc1	2.8µM	-	.	.	4µM	-
CC1CCCCN1CCCNC(=O)c1[nH]c2ccccc2c1Sc1ccc(Cl)cc1 (centres undefined)	?	-	?	.	-	-
CC(C)N1CCN(c2cccc(Nc3nn4c(=O)c5ccccc5nc4s3)c2)CC1	.	.	.	.	.	-
CC(C)N=C(NC#N)SCc1ccccc1F	-	-	-	-	-	-
O=C(C[C@H]1C[C@H](C(=O)N2CCOCC2)[C@@]2(CCC3CCCC3)c3[nH]c4cc(-c5ccco5)ccc4c3CCN2C1=O)NCC12CC3CC(CC(C3)C1)C2	?	-	-	-	-	-
Cc1cc(C)nc(Nc2nc(C(N)Cc3ccc(F)cc3)cs2)n1 (centres undefined)	?	.	-	?	13µM	-
Cc1ccc(S(=O)(=O)N(CC(O)Cn2c3ccccc3c3ccccc32)c2cccc(C(N)=O)c2)cc1 (centres undefined)	10µM	-	?	?	11.2µM	-
COc1ccc(-c2nnc(C3CCN(S(=O)(=O)c4cccc(Cl)c4)CC3)o2)cc1	?	-	17.8µM	11.2µM	-	-
O=C(NC(c1ccc(F)cc1)c1ccc2ccccc2n1)C1CCN(Cc2ccc(Oc3ccccc3)cc2)CC1 (centres undefined)	?	.	-	-	-	-
Cc1ccc(OCCN2C(=O)C(=O)c3cc(C)ccc32)cc1	-	-	-	?	-	-
Cc1ccc2nc(Cl)c(/C=C/C(=O)c3ccco3)cc2c1	13µM	-	-	-	-	-
Cc1cccc(NC(=O)C2CCN(c3ncnc4c3nc3n4CCCCC3)CC2)n1	-	-	-	-	-	-
CC(C)C[C@H](N)c1nnc(S(=O)(=O)Cc2cccc(F)c2)o1	18µM	-	?	.	-	-
CNC(=O)COC(=O)c1ccccc1C(=O)c1ccc(Cl)c([N+](=O)[O-])c1	-	-	.	10µM	-	-
CC[N+](CC)(CC)c1ccc(/C=C/c2ccc3ccccc3n2)cc1	6.3µM	.	.	.	10µM	-
COc1cc(NC(=O)c2ccnc(N)c2)cc(C(=O)Nc2cccc(C(F)(F)F)c2)c1	-	-	-	-	-	-
C(=C\c1cccs1)/c1ccccn1	-	.	.	.	-	-
CC1=C(C)CC(C(=O)c2ccccc2)C(C(=O)O)C1 (centres undefined)	-	-	-	-	-	-
